Here are results for 36 compounds from PubChem BioAssay (NCI).

Experiment [1] in a line: NCI Yeast Anticancer Drug Screen. Data for the rad50 strain (AID 155).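 Further: 0% = growth of vehicle-only cultures of the same strain.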 Particulars: S. cerevisiae rad50 strain growth inhibition; at 50.0 µM; hits give high values. The gist of the method: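 Relative growth inhibition (compound vs vehicle) was measured in yeast with a defined repair-gene alteration.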
Experiment [2] can be described thus: NCI Yeast Anticancer Drug Screen. Data for the mec2-1 strain (AID 157). The following applies: S. cerevisiae mec2-1 strain, at 50.0 µM, hits give high values. A digest of the protocol:
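Strain: mec2-1 (DNA repair/cell cycle alteration). Compound exposure, then growth measured; inhibition expressed relative to vehicle.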

A short description of experiment [3]: NCI Yeast Anticancer Drug Screen. Data for the sgs1 mgt1 strain (AID 161).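 Further: 0% = growth of cultures given vehicle only.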 The following applies: S. cerevisiae sgs1 mgt1 strain, at 50.0 µM, hits give high values. The gist of the method: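 Genetically altered yeast, compound exposure, growth inhibition relative to vehicle.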
Experiment [4] is described as follows: NCI Yeast Anticancer Drug Screen. Data for the cln2 rad14 strain (AID 165).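 Further: 0% = growth equal to vehicle treated cultures.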 Particulars: S. cerevisiae cln2 rad14 strain, at 50.0 µM, hits give high values. A digest of the protocol:
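Compounds are applied to the cln2 rad14 yeast strain, and growth is then compared with that of vehicle-treated cultures to give inhibition.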

Experiment [5] in a line: NCI Yeast Anticancer Drug Screen. Data for the bub3 strain (AID 167). The following applies: S. cerevisiae bub3 mutant strain, at 50.0 µM, hits give high values. The gist of the method:
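Screening used yeast with an engineered genetic alteration affecting cell cycle control. Compound-exposed cultures were compared with vehicle cultures, and reduced growth was taken as inhibition.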

A short description of experiment [6]: NCI Yeast Anticancer Drug Screen. Data for the mlh1 rad18 strain (AID 175). The following applies: S. cerevisiae mlh1 rad18 strain growth inhibition; at 50.0 µM; hits give high values. The gist of the method: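 Read-out is yeast growth inhibition, calculated against vehicle-only controls. The compound was applied to a strain engineered with DNA damage repair alterations.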

This is part of a sample that, as a whole, favours compounds with a hit. Of some 79,000 tested, about 15% had one in any assay. A number with no mark means an inactive call. Calls of active or inactive are those of the source. No stated cut-off is given here; in the data, active means growth inhibition above about 70%; inactive means the rest.

Regarding `CCCn1c(=S)[nH]c2c(=O)n(C)c(=O)n(C)c21`, the growth inhibition was -3.55% in experiment [1]; -8.9% in experiment [2]; -0.45% in experiment [3]; -17.8% in experiment [4]; -4.85% in experiment [5]; 5.65% in experiment [6].

With `CC(NC1=CC(=O)c2cccnc2C1=O)C(O)c1ccccc1` (stereo unspecified), the growth inhibition in experiment [1] is 82.8% (active); in experiment [2], 80.8% (active); in experiment [3], 72.1% (active); in experiment [4] it was 27.5%; in experiment [5], 64.2%; in experiment [6], 71.3% (active).

`COc1ccc2c(=O)cc[nH]c2c1OC`: the growth inhibition was -13.9% in experiment [1]; -16.4% in experiment [2]; -8.2% in experiment [3]; -23.9% in experiment [4]; 9.1% in experiment [5]; 4.85% in experiment [6].

On to `CN1C(=O)c2ccccc2CC12c1ccccc1C(=O)N2C` (stereo unspecified), for which the growth inhibition was 2.8% in experiment [1]; -13.6% in experiment [2]; 22.9% in experiment [3]; -0.55% in experiment [4]; 15.9% in experiment [5]; 4.45% in experiment [6].

In the case of `CC(=O)/C(=N\N=C(N)N)c1ccccc1`, the growth inhibition was -25.4% in experiment [1]; -28.8% in experiment [2]; -19.6% in experiment [3]; 19.8% in experiment [4]; 18.1% in experiment [5]; 4.5% in experiment [6].

In the case of `CC12CC3CC(C1)CC(NCCO)(C3)C2`, the growth inhibition in experiment [1] was -0.8%; in experiment [2] it was -13.7%; in experiment [3] it was -14.3%; in experiment [4], -83.7%; in experiment [5], -5.45%; in experiment [6], -4.35%.

Take `NC(=O)Nc1ccccc1`: the growth inhibition in experiment [1] was 11.4%; in experiment [2], -8.6%; in experiment [3], -7.55%; in experiment [4], -34.5%; in experiment [5] it was -5.2%; in experiment [6], 14.2%.

With `CCCC(=O)Oc1ccc(Cl)cc1C`, the growth inhibition in experiment [1] is -2.3%; in experiment [2], -1.05%; in experiment [3] it was 2.85%; in experiment [4], -57.6%; in experiment [5], -13.6%; in experiment [6], -3.85%.

Consider `CCOC(=O)N1OC2C=CC1CC2` (stereo unspecified), for which the growth inhibition in experiment [1] was -7.45%; in experiment [2] it was -9.45%; in experiment [3], -12.1%; in experiment [4] it was 11.8%; in experiment [5], 3.45%; in experiment [6] it was 15.1%.

Regarding `COc1ccc(C(=O)N2CCOCC2)cc1`, the growth inhibition in experiment [1] is -8%; in experiment [2] it was -16.6%; in experiment [3], -0.9%; in experiment [4], 31.9%; in experiment [5], -3.05%; in experiment [6], -10.6%.

As for `CCOC(C)C(=O)C=O` (stereo unspecified), the growth inhibition in experiment [1] was -17.9%; in experiment [2], -13.6%; in experiment [3], -17.2%; in experiment [4], -4.55%; in experiment [5] it was -13.4%; in experiment [6], -8.4%.

Regarding `COC(=O)c1ccccc1C1CN=NC12Cc1c(C)cccc1C2=O` (stereo unspecified), the growth inhibition in experiment [1] was -2.25%; in experiment [2] it was 6%; in experiment [3], -5%; in experiment [4] it was -7.1%; in experiment [5], 13.8%; in experiment [6], -13.7%.

`CC(=O)NNc1nc(C)c(C(/C=C/c2ccccc2O)=N/NC(=O)c2ccncc2)s1`: the growth inhibition in experiment [1] is 6.9%; in experiment [2], 5.5%; in experiment [3], 16.1%; in experiment [4], 26.6%; in experiment [5], 17.5%; in experiment [6], 22.2%.

Turning to `CCOC(=O)c1cnc2ccccc2c1`, the growth inhibition in experiment [1] was 3.65%; in experiment [2], 6.8%; in experiment [3], 5.95%; in experiment [4] it was -44.9%; in experiment [5], -1.15%; in experiment [6], 3.3%.

On to `CC(=O)NC(Cc1ccc(C)cc1)C(=O)O` (stereo unspecified), for which the growth inhibition is 3.35% in experiment [1]; -3.75% in experiment [2]; 20.1% in experiment [3]; -3.5% in experiment [4]; -3.05% in experiment [5]; 1.7% in experiment [6].

With `COC1=CC(=O)N/C1=C(\OC)c1ccccc1`, the growth inhibition in experiment [1] was -24.5%; in experiment [2], -0.95%; in experiment [3] it was -7%; in experiment [4], -5.6%; in experiment [5] it was -15.2%; in experiment [6], -5.2%.

As for `Cc1cc(=O)c(CO)n[nH]1`, the growth inhibition is 8.75% in experiment [1]; 15.2% in experiment [2]; 3.7% in experiment [3]; 6.8% in experiment [4]; 3.45% in experiment [5]; 19.5% in experiment [6].

Regarding `CCOC(=O)Cn1c2ccccc2c(=O)c2cc(C)c(C)c(C#N)c21`, the growth inhibition in experiment [1] was 13.4%; in experiment [2], -12.9%; in experiment [3], -11.6%; in experiment [4], 9%; in experiment [5], 8.5%; in experiment [6] it was 8.1%.

Regarding `CCc1nc(N)nc(C(=O)NCCNC(=O)c2nc(N)nc(CC)c2C)c1C`, the growth inhibition was -38.1% in experiment [1]; -14.2% in experiment [2]; -11.6% in experiment [3]; -16.7% in experiment [4]; -13.4% in experiment [5]; -45.5% in experiment [6].

Consider `O=C(O)C1C(CCl)=C1CCl`, for which the growth inhibition is -15.8% in experiment [1]; 20.7% in experiment [2]; 2.35% in experiment [3]; -11.3% in experiment [4]; 4.7% in experiment [5]; -2.9% in experiment [6].

In the case of `Cc1cccc[n+]1CCC(N)=O`, the growth inhibition in experiment [1] was -6.55%; in experiment [2], -26.8%; in experiment [3], -1.85%; in experiment [4], 5.5%; in experiment [5], -15.8%; in experiment [6], -6.25%.

`Cc1ccc(NCCN)c2c(=O)c3cc(O)ccc3sc12`: the growth inhibition was 86% (active) in experiment [1]; 32.3% in experiment [2]; 40.4% in experiment [3]; 25.1% in experiment [4]; 9.65% in experiment [5]; 86.7% (active) in experiment [6].

`COC(=O)CC1(C(=O)OC)Nc2ccccc2C(=O)O1` (stereo unspecified): the growth inhibition is 2.65% in experiment [1]; 21.7% in experiment [2]; 18.8% in experiment [3]; -11.1% in experiment [4]; -11.1% in experiment [5]; 2.9% in experiment [6].

For the compound `Cc1cccc(N=NC2Sc3nc4ccccc4n3C2=O)c1` (stereo unspecified), the growth inhibition was -16.9% in experiment [1]; -19.4% in experiment [2]; -20.1% in experiment [3]; -9.25% in experiment [4]; 2.25% in experiment [5]; 2.9% in experiment [6].

As to `CCCCNC1(N(C)C)N=C(N(C)C)N=C(N(C)C)O1` (stereo unspecified), the growth inhibition in experiment [1] is -2.2%; in experiment [2], -1.4%; in experiment [3], -1.05%; in experiment [4], 17.8%; in experiment [5], 8.35%; in experiment [6], -0.45%.

For the compound `CC1(C)C2CCC1C(=O)C(C=O)C2` (stereo unspecified), the growth inhibition was -10.3% in experiment [1]; 16.1% in experiment [2]; -22.1% in experiment [3]; 32.5% in experiment [4]; -40.2% in experiment [5]; -41.8% in experiment [6].

As to `OC(CBr)c1cc(-c2ccc(Cl)cc2)nc2c(-c3ccccc3)cccc12` (stereo unspecified), the growth inhibition in experiment [1] was -3%; in experiment [2] it was 3.85%; in experiment [3] it was -4.05%; in experiment [4], -25.4%; in experiment [5], 2.35%; in experiment [6] it was 28.7%.

Regarding `CCOC(=O)/C(Cc1cc(=O)n(C)c2ccccc12)=N\Nc1ccccc1`, the growth inhibition was 2.85% in experiment [1]; -12.2% in experiment [2]; 2.6% in experiment [3]; -4.6% in experiment [4]; 10.6% in experiment [5]; -6.75% in experiment [6].

`Cc1nn(-c2ccccc2)c2oc3ccccc3c(=O)c12`: the growth inhibition in experiment [1] was -25.6%; in experiment [2], -7.4%; in experiment [3], -35.5%; in experiment [4], -29.5%; in experiment [5] it was -20.9%; in experiment [6] it was -31.1%.

Regarding `O=C(CSc1nnc(-c2ccc(N=Cc3ccc(Cl)cc3)cc2)o1)Nc1ccc(Cl)cc1`, the growth inhibition in experiment [1] was 3.1%; in experiment [2], -41%; in experiment [3], -2.25%; in experiment [4] it was -66%; in experiment [5], -11.8%; in experiment [6] it was 0%.

For the compound `CN1CCN(Cc2oc(CO)cc(=O)c2O)CC1`, the growth inhibition was -3.8% in experiment [1]; -22.9% in experiment [2]; 5.2% in experiment [3]; 12.2% in experiment [4]; 16.8% in experiment [5]; -7.65% in experiment [6].

Take `CC(=O)OC1C(C(O)CO)OC2OC(C)(C)OC21` (stereo unspecified): the growth inhibition in experiment [1] was -10.9%; in experiment [2], -14.1%; in experiment [3], -14%; in experiment [4], -58.8%; in experiment [5], -59.5%; in experiment [6], -6.25%.

With `O=[N+]([O-])c1ccc(OCCSc2ccccc2)cc1`, the growth inhibition in experiment [1] was 9%; in experiment [2], 33%; in experiment [3] it was 55%; in experiment [4], 12.6%; in experiment [5] it was 60.2%; in experiment [6], 12.8%.

Consider `CCOC(=O)CC1=Nc2ccccc2SC1`, for which the growth inhibition in experiment [1] was -28.4%; in experiment [2], -31.2%; in experiment [3] it was -14.8%; in experiment [4], -12.8%; in experiment [5], -22.6%; in experiment [6], -28.6%.

With `CN(C)c1ccc(/C=C/c2ccccc2)cc1`, the growth inhibition in experiment [1] is -3.6%; in experiment [2], -6.15%; in experiment [3], -8.95%; in experiment [4], -15.1%; in experiment [5] it was -16.2%; in experiment [6], 1.55%.

In the case of `O=C(SCCN1CCCC1)C(O)(c1ccccc1)C1CCCC1` (stereo unspecified), the growth inhibition is 14.8% in experiment [1]; -6% in experiment [2]; -5.3% in experiment [3]; -7.95% in experiment [4]; -2.35% in experiment [5]; 11.7% in experiment [6].
